Tests used:
Assay in all cases: protein-binding microarray (PBM); PBM: ~300 nM protein, 6 mM HEPES pH 7.8, 80 mM KCl, 0.5 mM EDTA, 0.5 mM EGTA, 6% glycerol, 35 ng/ul poly-dIdC, 1% milk, 1 h, room temperature; Ap Aiptasia and Nv Nematostella (sea anemones) / Co Capsaspora / Aq Amphimedon (sponge) / Dm Drosophila / Hu human; RHD is the Rel homology domain; high values mean tight binding
Details in all cases: dsDNA, one strand shown
GST-Ap-NF-kB RHD = biological target: T1, GST-Ap-NF-kB RHD (Exaiptasia pallida (Aiptasia), UniProt A0A913YAJ5 2-422)
T1 sequence: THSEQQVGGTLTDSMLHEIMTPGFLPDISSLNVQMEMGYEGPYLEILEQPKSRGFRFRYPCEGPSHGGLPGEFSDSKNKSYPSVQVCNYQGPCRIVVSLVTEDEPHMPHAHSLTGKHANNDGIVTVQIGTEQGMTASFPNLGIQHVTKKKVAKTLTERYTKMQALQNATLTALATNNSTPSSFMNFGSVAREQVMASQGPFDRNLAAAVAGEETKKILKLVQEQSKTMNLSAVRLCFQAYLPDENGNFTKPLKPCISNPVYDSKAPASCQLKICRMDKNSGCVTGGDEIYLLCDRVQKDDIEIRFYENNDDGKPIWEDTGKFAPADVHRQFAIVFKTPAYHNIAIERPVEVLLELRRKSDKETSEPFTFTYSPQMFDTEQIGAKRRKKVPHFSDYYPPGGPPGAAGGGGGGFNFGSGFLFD

[1] = biological target: T2, GST-Nv-NF-kB (Cys allele) (Nematostella vectensis, UniProt E5G601 2-411)
T2 sequence: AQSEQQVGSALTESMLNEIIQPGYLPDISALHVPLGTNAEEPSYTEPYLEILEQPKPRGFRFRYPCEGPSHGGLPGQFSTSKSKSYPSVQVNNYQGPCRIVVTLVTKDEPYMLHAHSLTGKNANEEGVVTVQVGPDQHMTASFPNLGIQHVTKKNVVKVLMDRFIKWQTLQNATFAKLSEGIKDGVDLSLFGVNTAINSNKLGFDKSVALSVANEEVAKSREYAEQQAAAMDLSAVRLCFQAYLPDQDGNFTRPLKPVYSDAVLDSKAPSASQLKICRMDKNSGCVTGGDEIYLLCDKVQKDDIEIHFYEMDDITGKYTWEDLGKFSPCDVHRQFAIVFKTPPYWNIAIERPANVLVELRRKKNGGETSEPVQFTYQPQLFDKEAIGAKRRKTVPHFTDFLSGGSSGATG

GST-Co-NF-kB = biological target: T3, GST-Co-NF-kB (Capsaspora owczarzaki, UniProt F1ARL5 200-546)
T3 sequence: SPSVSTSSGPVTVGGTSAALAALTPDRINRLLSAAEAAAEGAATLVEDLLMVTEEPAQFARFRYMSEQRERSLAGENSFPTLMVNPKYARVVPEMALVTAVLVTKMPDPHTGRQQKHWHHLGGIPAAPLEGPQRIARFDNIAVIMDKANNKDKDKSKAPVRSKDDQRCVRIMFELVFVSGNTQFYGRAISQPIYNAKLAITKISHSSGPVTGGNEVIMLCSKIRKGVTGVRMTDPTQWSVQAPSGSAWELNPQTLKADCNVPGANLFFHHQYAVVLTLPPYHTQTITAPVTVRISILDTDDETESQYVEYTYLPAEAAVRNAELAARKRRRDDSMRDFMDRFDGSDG

GST-Dm-Relish = biological target: T4, GST-Dm-Relish (Drosophila melanogaster, UniProt Q94527 99-473)
T4 sequence: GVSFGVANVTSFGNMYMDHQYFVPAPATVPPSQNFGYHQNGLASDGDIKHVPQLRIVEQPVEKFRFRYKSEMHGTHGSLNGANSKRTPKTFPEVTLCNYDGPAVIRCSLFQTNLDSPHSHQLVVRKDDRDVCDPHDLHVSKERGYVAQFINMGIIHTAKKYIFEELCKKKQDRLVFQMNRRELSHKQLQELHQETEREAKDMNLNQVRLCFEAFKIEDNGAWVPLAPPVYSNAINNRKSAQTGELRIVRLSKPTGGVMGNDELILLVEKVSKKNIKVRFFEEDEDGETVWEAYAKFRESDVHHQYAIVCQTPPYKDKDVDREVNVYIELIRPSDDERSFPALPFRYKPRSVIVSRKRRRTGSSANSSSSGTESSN

GST-Aq-NF-kB = biological target: T5, GST-Aq-NF-kB (Amphimedon queenslandica, UniProt A9Y5G7 2-389)
T5 sequence: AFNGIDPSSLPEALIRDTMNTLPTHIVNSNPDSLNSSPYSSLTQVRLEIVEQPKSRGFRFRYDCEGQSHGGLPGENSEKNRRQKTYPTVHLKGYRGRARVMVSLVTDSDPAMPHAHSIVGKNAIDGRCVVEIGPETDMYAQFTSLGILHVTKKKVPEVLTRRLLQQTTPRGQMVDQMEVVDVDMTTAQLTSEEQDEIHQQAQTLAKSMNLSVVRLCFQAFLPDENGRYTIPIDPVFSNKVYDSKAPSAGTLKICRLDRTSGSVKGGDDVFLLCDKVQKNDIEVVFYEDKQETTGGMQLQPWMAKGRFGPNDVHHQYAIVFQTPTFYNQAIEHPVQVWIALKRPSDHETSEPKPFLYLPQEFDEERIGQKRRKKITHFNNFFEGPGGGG

Row | Sequence | binding signal (GST-Ap-NF-kB RHD) [z-score] | binding signal [1] [z-score] | binding signal (GST-Co-NF-kB) [z-score] | binding signal (GST-Dm-Relish) [z-score] | binding signal (GST-Aq-NF-kB) [z-score]
1 | CCGATTAACATCAAGGTTTTCCCTGATGTTAATCGGGTCTTGATTCGCTTGACGCTGCTG | 4.36 | 5.34 | 4.71 | 5.1 | 5.65
2 | CCGATTAACATCAAAAATTGCCCTGATGTTAATCGGGTCTTGATTCGCTTGACGCTGCTG | 1.25 | 1.84 | 1.78 | 1.5 | 2.99
3 | CCGATTAACATCACGAAAATCCCTGATGTTAATCGGGTCTTGATTCGCTTGACGCTGCTG | 4.71 | 4.39 | 1.55 | 6.19 | 4.64
4 | CCGATTAACATCAGACAATTCCCTGATGTTAATCGGGTCTTGATTCGCTTGACGCTGCTG | 3.02 | 5 | 2.28 | 1.37 | 4.77
5 | CCGATTAACATCAAAACAGCCCCTGATGTTAATCGGGTCTTGATTCGCTTGACGCTGCTG | 3.58 | 4.9 | 1.71 | 3.31 | 5.54
6 | CCGATTAACATCACGGGGTTCCCTGATGTTAATCGGGTCTTGATTCGCTTGACGCTGCTG | 4.82 | 2.58 | 2.51 | 9.28 | 6.02
7 | CCGATTAACATCAAACTTTCCCATGATGTTAATCGGGTCTTGATTCGCTTGACGCTGCTG | 3.24 | 4.83 | 4.07 | 1.39 | 5.27
8 | CCGATTAACATCAAGTTTACCCCTGATGTTAATCGGGTCTTGATTCGCTTGACGCTGCTG | 3.21 | 2.2 | 6.61 | 2.4 | 2.91
9 | CCGATTAACATCAAAAAACACCCTGATGTTAATCGGGTCTTGATTCGCTTGACGCTGCTG | 4.07 | 4.18 | 2.93 | 6.06 | 5.32
10 | CCGATTAACATCAAAAATCACCCTGATGTTAATCGGGTCTTGATTCGCTTGACGCTGCTG | 2.67 | 2.98 | 2.5 | 7.81 | 3.84
11 | CCGATTAACATCACGGGAGTTCCTGATGTTAATCGGGTCTTGATTCGCTTGACGCTGCTG | 3.99 | 3.71 | 1.77 | 4.98 | 5.04
12 | CCGATTAACATCACCCGGGAAAATGATGTTAATCGGGTCTTGATTCGCTTGACGCTGCTG | 2.61 | 3.28 | 5.18 | 1.52 | 2.6
13 | CCGATTAACATCAGGGAACTTTATGATGTTAATCGGGTCTTGATTCGCTTGACGCTGCTG | 4.27 | 4.23 | 2.81 | 4.83 | 5.17
14 | CCGATTAACATCAGGGGACGGGATGATGTTAATCGGGTCTTGATTCGCTTGACGCTGCTG | 4.78 | 3.92 | 2.14 | 1.43 | 3.92
15 | CCGATTAACATCAACTAATTCCCTGATGTTAATCGGGTCTTGATTCGCTTGACGCTGCTG | 2.18 | 4.19 | 3.13 | 1.91 | 3.44
16 | CCGATTAACATCACAGGGAAAAATGATGTTAATCGGGTCTTGATTCGCTTGACGCTGCTG | 2.81 | 4.49 | 5.03 | 1.6 | 3.9
17 | CCGATTAACATCAGGGGTTACACTGATGTTAATCGGGTCTTGATTCGCTTGACGCTGCTG | 2.67 | 1.04 | 2.66 | 2 | 2.36
18 | CCGATTAACATCAGAAGTTCCCATGATGTTAATCGGGTCTTGATTCGCTTGACGCTGCTG | 2.2 | 2.3 | 2.44 | 3.27 | 2.82
19 | CCGATTAACATCAGGGGTTTCCATGATGTTAATCGGGTCTTGATTCGCTTGACGCTGCTG | 5.75 | 5.04 | 1.21 | 8.15 | 5.61
20 | CCGATTAACATCACTTCCCCCCATGATGTTAATCGGGTCTTGATTCGCTTGACGCTGCTG | 4.7 | 4.18 | 8.31 | 3.34 | 3.86
21 | CCGATTAACATCAAATAGGGAATTGATGTTAATCGGGTCTTGATTCGCTTGACGCTGCTG | 2.29 | 5.11 | 1.54 | 1.32 | 3.5
22 | CCGATTAACATCAACGTATTCCCTGATGTTAATCGGGTCTTGATTCGCTTGACGCTGCTG | 3.17 | 2.78 | 2.86 | 1.41 | 1.85
23 | CCGATTAACATCAGTAATTCCCATGATGTTAATCGGGTCTTGATTCGCTTGACGCTGCTG | 4.02 | 4.3 | 5.42 | 7.23 | 4.24
24 | CCGATTAACATCAGGGGGTAGAATGATGTTAATCGGGTCTTGATTCGCTTGACGCTGCTG | 4.45 | 2.63 | 7.1 | 2.13 | 3.38
25 | CCGATTAACATCAGGAGTACCCCTGATGTTAATCGGGTCTTGATTCGCTTGACGCTGCTG | 3.01 | 2.42 | 2.96 | 3.64 | 4.07
26 | CCGATTAACATCAAAGAAGCCCCTGATGTTAATCGGGTCTTGATTCGCTTGACGCTGCTG | 4.38 | 5.52 | 1.52 | 4.39 | 5.13
27 | CCGATTAACATCAGGGTATTACCTGATGTTAATCGGGTCTTGATTCGCTTGACGCTGCTG | 4.39 | 6.02 | 1.57 | 5.28 | 7.69
